Source: PubChem BioAssay (EPA / NIEHS)
Values joined by “and” are separate entries in the source; they are usually repeats but may differ in a detail not shown here. Equal values may be shown once. Some structures have more than one record in an assay (separate samples or runs), and their calls can disagree. Active and inactive are the calls of the source. Rule for the calls: active = hit-call score of the fitted dose curve at least 0.9, where 1 is the maximum; inactive = score below 0.9.

Read-out: not listed separately
Assay: BSK_hDFCGF_SRB: Viability Assessment in the BioMAP Diversity Plus: hDFCGF Assay (AID 2283061);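 note: cells exposed to compound for 24 h before the read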
Conditions: primary human foreskin fibroblasts
Method in brief: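 Readout is SRB absorbance at 560 nm, reflecting total protein in parallel cultures of human foreskin fibroblasts harvested 24 h after chemical dosing. Activity was fitted bidirectionally relative to DMSO.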

SMILES	outcome	AC50
O=S(=O)(OCC(F)(F)F)C(F)(F)C(F)(F)C(F)(F)C(F)(F)F	inactive	–
C=CC(=O)OCC(F)(F)C(F)(F)C(F)(F)C(F)(F)C(F)(F)C(F)(F)C(F)(F)C(F)F	inactive	–
NS(=O)(=O)C(F)(F)C(F)(F)C(F)(F)C(F)(F)C(F)(F)C(F)(F)F	inactive	–
CC(C)CCCC(C)CCO (stereo not given)	inactive	–
CCN(CC)c1ccc(C=O)cc1	inactive	–
O=C=Nc1cccc2c(N=C=O)cccc12	inactive	–
C=CC(=O)OCCC(F)(F)C(F)(F)C(F)(F)C(F)(F)F	inactive	8.28 µM (active)
OCCCCC(F)(F)C(F)(F)C(F)(F)C(F)(F)F	inactive	–
O=C(O)CCC(F)(F)C(F)(F)C(F)(F)C(F)(F)C(F)(F)C(F)(F)C(F)(F)F	inactive	2.25 µM (active)
CCN(CC)c1ccc(N=Nc2ccccc2)cc1	inactive	–
O=S(=O)(Cl)C(F)(F)C(F)(F)C(F)(F)C(F)(F)C(F)(F)C(F)(F)C(F)(F)C(F)(F)F	inactive	–
O=C(Cl)C(F)(F)C(F)(F)C(F)(F)C(F)(F)C(F)(F)C(F)(F)F	inactive	–
Cc1cc(O)c(C(C)(C)C)cc1C(C)(C)C	–	5.28 µM (active)
FC(F)(F)C(F)(F)C(F)(F)CC1CO1 (stereo not given)	inactive	–
O=C(O)C(F)(F)C(F)(F)C(F)(F)C(=O)O	–	1.81 µM (active) and 19.7 µM (active)
Cc1cnccn1	inactive	–
CN(C(=O)C(F)(F)C(F)(F)C(F)(F)F)[Si](C)(C)C	inactive	–

SMILES	outcome	AC50
Brc1nc2ccccc2s1	inactive	–
CCN(CC)c1ccc2c(c1)Oc1cc(N(CC)CC)ccc1C21OC(=O)c2ccccc21	inactive	–
NC(O)(C(F)(F)F)C(F)(F)F	inactive	–
O=C(O)C(F)(F)OC(F)(F)C(F)(F)OC(F)(F)C(F)(F)OC(F)(F)F	inactive	–
O=C(O)C(F)(F)C(F)(F)C(F)(F)C(F)(F)C(F)(F)C(F)(F)C(F)F	inactive	–
NC(=O)C(F)(F)C(F)(F)C(F)(F)C(F)F	inactive	–
OC(O)C(F)(F)C(F)(F)F	inactive	–
COC(F)(C(F)F)C(F)(F)F (stereo not given)	inactive	–
Cc1ccc(O)c(-n2nc3ccccc3n2)c1	inactive	–
CCN=C1C=CC(=C(c2ccc(N(CC)CC)cc2)c2ccc(N(CC)CC)cc2)c2ccccc21	inactive	0.331 µM (active)
NC(=O)C(F)(F)C(F)(F)C(F)(F)C(F)(F)C(F)(F)C(F)(F)C(F)(F)F	inactive	–
FC(F)(F)C(F)(F)C(F)(F)C(F)(F)C(F)(F)C(F)(F)C(F)(F)CCI	inactive	–
Cc1ccc(S(=O)(=O)C(I)I)cc1	–	2.63 µM (active)
OCCCC(F)(F)C(F)(F)C(F)(F)C(F)(F)C(F)(F)C(F)(F)C(F)(F)C(F)(F)F	–	9.4 µM (active) and 6.19 µM (active)
NC(=O)C(F)(F)C(F)(F)C(F)(F)C(F)(F)C(N)=O	inactive	–
O=C(O)CCC(F)(F)C(F)(F)C(F)(F)F	inactive	–

Read-out: TIMP metallopeptidase inhibitor 1 (TIMP1), TIMP1 (gene 7076)
Assay: BSK_hDFCGF_TIMP1: BioMAP Diversity Plus: hDFCGF Assay for TIMP metallopeptidase inhibitor 1 (TIMP1) Biomarker Activity (AID 2283062)
Conditions: primary human foreskin fibroblasts; actives raise or lower the signal
Method in brief: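 Human skin fibroblasts (primary), hDFCGF system; compound exposure 24 h; TIMP-1 by ELISA; bidirectional fit vs DMSO negative control; overt cytotoxicity by SRB in parallel wells.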

SMILES	outcome	AC50
O=S(=O)(OCC(F)(F)F)C(F)(F)C(F)(F)C(F)(F)C(F)(F)F	inactive	–
C=CC(=O)OCC(F)(F)C(F)(F)C(F)(F)C(F)(F)C(F)(F)C(F)(F)C(F)(F)C(F)F	inactive	–
NS(=O)(=O)C(F)(F)C(F)(F)C(F)(F)C(F)(F)C(F)(F)C(F)(F)F	inactive	–
CC(C)CCCC(C)CCO (stereo not given)	inactive	–
CCN(CC)c1ccc(C=O)cc1	inactive	–
O=C=Nc1cccc2c(N=C=O)cccc12	inactive	–
OCCCCC(F)(F)C(F)(F)C(F)(F)C(F)(F)F	inactive	–
CCN(CC)c1ccc(N=Nc2ccccc2)cc1	inactive	–
O=S(=O)(Cl)C(F)(F)C(F)(F)C(F)(F)C(F)(F)C(F)(F)C(F)(F)C(F)(F)C(F)(F)F	inactive	–
O=C(Cl)C(F)(F)C(F)(F)C(F)(F)C(F)(F)C(F)(F)C(F)(F)F	inactive	–
Cc1cc(O)c(C(C)(C)C)cc1C(C)(C)C	–	4.03 µM (active)
O=C(O)C(F)(F)C(F)(F)C(F)(F)C(=O)O	inactive	–
Cc1cnccn1	inactive	–
CN(C(=O)C(F)(F)C(F)(F)C(F)(F)F)[Si](C)(C)C	inactive	–
Brc1nc2ccccc2s1	inactive	–
CCN(CC)c1ccc2c(c1)Oc1cc(N(CC)CC)ccc1C21OC(=O)c2ccccc21	inactive	–
NC(O)(C(F)(F)F)C(F)(F)F	inactive	–
O=C(O)C(F)(F)OC(F)(F)C(F)(F)OC(F)(F)C(F)(F)OC(F)(F)F	inactive	–
O=C(O)C(F)(F)C(F)(F)C(F)(F)C(F)(F)C(F)(F)C(F)(F)C(F)F	inactive	0.223 µM (active)
NC(=O)C(F)(F)C(F)(F)C(F)(F)C(F)F	inactive	–
OC(O)C(F)(F)C(F)(F)F	inactive	–
COC(F)(C(F)F)C(F)(F)F (stereo not given)	inactive	–
Cc1ccc(O)c(-n2nc3ccccc3n2)c1	inactive	–
NC(=O)C(F)(F)C(F)(F)C(F)(F)C(F)(F)C(F)(F)C(F)(F)C(F)(F)F	inactive	–
Cc1ccc(S(=O)(=O)C(I)I)cc1	–	1.62 µM (active)
OCCCC(F)(F)C(F)(F)C(F)(F)C(F)(F)C(F)(F)C(F)(F)C(F)(F)C(F)(F)F	–	9.8 µM (active) and 11.3 µM (active)
NC(=O)C(F)(F)C(F)(F)C(F)(F)C(F)(F)C(N)=O	inactive	–
O=C(O)CCC(F)(F)C(F)(F)C(F)(F)F	inactive	–
